Measured values: PubChem BioAssay (NCI)
About 83,000 compounds went through this panel and 20% of them were active in at least one assay; those are over-represented in the sample as a whole.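 Method: cells in 96-well plates; compound added at one concentration; 48 h incubation; percent growth measured; values under 10 scored active.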 The source made the active and inactive calls.

tested on: OVCAR-3 ovarian; assay: NCI-60 one-dose screen, 48 h (100 = growth as untreated, 0 = no growth, -100 = all killed); conditions: 10 µM

SMILES	growth
C#C[C@]1(O)CCC2C3CCc4cc(OC5CCCC5)ccc4C3CC[C@@]21C (stereo partly specified)	96.4% (inactive)
O=C(N/N=C/c1c(Cl)cccc1Cl)c1ccccc1Nc1cccc(C(F)(F)F)c1	104% (inactive)
COc1cccc(-c2nc3sccn3c2-c2cccc(S(C)(=O)=O)c2)c1	113% (inactive)
CC(=O)Nc1ccc(S(=O)(=O)c2ccnc3cc(Cl)ccc23)cc1	76% (inactive)

tested on: HS 578T breast; assay: as above; conditions: 10 µM

SMILES	growth
NS(=O)(=O)Oc1ccc(NC(=O)C2CCCCCC2)cc1	108% (inactive)
O=C(CSc1nnc(-c2cccnc2SCc2ccccc2)o1)Nc1nc(Cl)cc(Cl)n1	97.4% (inactive)
O=C1/C=C/[C@@H](O)[C@@H]2C[C@@H](O)C[C@H]2/C=C/CCC[C@H](CCc2ccc(NC(=S)Nc3ccc4c(c3)C(=O)OC43c4ccc(O)cc4Oc4cc(O)ccc43)cc2)O1	39.8% (inactive)
O=C(CCl)Nc1ccc(Cc2ccc(NC(=O)CCl)cc2)cc1	35.7% (inactive)
Cc1cc(Cl)ccc1Nc1nc(C(F)(F)F)ccc1C(=O)N/N=C/c1c(Cl)cccc1Cl	-22.1% (active)
COc1ccc2c(c1)C(=O)/C(=C/c1ccc([N+](=O)[O-])o1)O2	17.8% (inactive)
S=C(SSC(=S)N(c1ccccc1)c1ccccc1)N(c1ccccc1)c1ccccc1	108% (inactive)
CC(C)=CCC/C(C)=C/CC/C(C)=C/CC/C=C(\C)CC/C=C(\C)CCC(=O)Nc1ccn(C2OC(CO)C(O)C2(F)F)c(=O)n1 (stereo unspecified)	42.5% (inactive)
c1ccc(/C(=N\Nc2ccc3ccccc3n2)c2ccccn2)cc1	14.7% (inactive)
c1ccc(CSc2ncccc2-c2nnc(SCCN3CCOCC3)o2)cc1	133% (inactive)
CN(C)c1ncnc2c1nnn2C1OC(CO)C(O)C1O (stereo unspecified)	19.8% (inactive)
COc1ccccc1/C=N\N/C(N)=N\N=C\c1ccccc1OC	-14.7% (active)
COc1cc(/C=C/c2cc(/C=C/c3ccc(O)c(OC)c3)nc(N)n2)ccc1O	-0.999% (active)
O=C(/C=C/c1cccc(B(O)O)c1)c1cccc(B(O)O)c1	16.9% (inactive)
CN(C)CCC1(c2ccccc2)CCN(C)C1=O (stereo unspecified)	108% (inactive)
COc1ccc(/C=C/c2nnc(/C=C/c3ccc(OC)c(OC)c3)o2)cc1OC	43.6% (inactive)

SMILES	growth
CN(C)c1ccc(/C=N/NC(=O)c2ccccc2Nc2cccc(C(F)(F)F)c2)cc1	83.5% (inactive)
CN(C)CCOc1ccc(-c2nc3sccn3c2-c2ccnc(S(C)(=O)=O)n2)cc1	101% (inactive)
COc1ccc(CCN2CCC(Nc3nc4ccccc4n3Cc3ccc(F)cc3)CC2)cc1	-40.2% (active)
O=C(CN(C1CCCCC1)C1CCCCC1)Nc1ccc(S(=O)(=O)c2ccc(NC(=O)CN(C3CCCCC3)C3CCCCC3)cc2)cc1	33.9% (inactive)
COc1ccc2nc(-c3ccc(Cl)cc3)cc(-c3nnc(SC/C(=N\O)c4ccccc4)n3-c3ccccc3)c2c1	92.8% (inactive)
Cc1cc(CSc2ccccc2C(=O)N2CC=C(c3ccccc3)CC2)on1	100% (inactive)
CCOC(=O)c1cc(C(=O)c2cc(OC)c(OC)c(OC)c2)n2nc(C)ccc12	55.9% (inactive)
O=C(O)c1ccc(-n2cc(CNc3ccc(Cl)cc3)c(-c3ccccc3)n2)cc1	85% (inactive)
CNC(=O)c1cc(Oc2ccc3c(c2)sc2nc(-c4ccc(N)cc4)cn23)ccn1	54.9% (inactive)
Nc1ccc(CC[C@H]2CCC/C=C/[C@@H]3C[C@H](O)C[C@H]3[C@H](O)/C=C/C(=O)O2)cc1	39.6% (inactive)
CNC(=O)c1cn(C2CC2)c2cc(N3CCN(C(=O)c4cc(OC)c(OC)c(OC)c4)CC3)c(F)cc2c1=O	101% (inactive)
CN1CCN(C2=Nc3ccccc3Oc3ccc(Cl)cc32)CC1	104% (inactive)
COc1ccc(Cc2cnc(N)nc2N)cc1OC	105% (inactive)
COc1ccc(C(c2ccc(OCCN(C)C)cc2)c2cc3ccccc3c3ccccc23)cc1 (stereo unspecified)	75.1% (inactive)
O=C(N/N=C/c1ccc(Cl)cc1)c1ccccc1Nc1cccc(C(F)(F)F)c1	61.7% (inactive)
CC(=O)O[C@@]12CO[C@@H]1C[C@H](O)[C@@]1(C)C(=O)[C@H](O)C3=C(C)[C@@H](OC(=O)[C@H](O)[C@@H](NC(=O)OC(C)(C)C)c4ccccc4)C[C@@](O)([C@@H](OC(=O)c4ccccc4)C12)C3(C)C (stereo partly specified)	12.3% (inactive)
